According to PubChem BioAssay (NCATS):
Inconclusive results are not listed. Activity calls are given as the source filed them. Calls follow the shape of the dose curve; as a rule, active = well fitted cell-killing curve with a large enough effect; inconclusive = small, poorly fitted or top-dose-only effect, or effect the other way; inactive = no such curve, though single readings can be large or run the other way.

Assay: Quantitative High-Throughput drug screen in 47 multiple myeloma cell lines against the NCATS MIPE library collection: MM1S_ATCC cell viability assay (AID 1918980); also: nearly all actives have a fitted effect of over 45% in size
Conditions: MM1S myeloma viability, CellTiter-Glo ATP luminescence, 48 h; series mostly up to 45.8 µM; viability (% of control): at the top concentration
Description: PI: Beverly A. Mock Ph.D.
Laboratory of Cancer Biology and Genetics,
Center for Cancer Research, National Cancer Institute,
National Institute of Health, Bethesda, Maryland
Drug resistance and disease progression are common in multiple myeloma (MM) patients, underscoring the need for new therapeutic combinations. […] We hypothesized that effective combinations would reduce MYC expression and enhance p16 activity. […] These preclinical data identify potentially useful drug combinations for evaluation in drug-resistant MM and reveal potential mechanisms of combined drug sensitivity.
Described herein is the primary MIPE qHTS used to cherrypick compounds. Validated compounds were then further tested for potential synergistic activiy.
[1] Peat TJ, Gaikwad SM, Dubois W, Gyabaah-Kessie N, Zhang S, Gorjifard S, Phyo Z, Andres M, Hughitt VK, Simpson RM, Miller MA, Girvin AT, Taylor A, Williams D, D'Antonio N, Zhang Y, Rajagopalan A, Flietner E, Wilson K, Zhang X, Shinn P, Klumpp-Thomas C, McKnight C, Itkin Z, Chen L, Kazandijian D, Zhang J, Michalowski AM, Simmons JK, Keats J, Thomas CJ, Mock BA. Drug combinations identified by high-throughput screening promote cell cycle transition and upregulate Smad pathways in myeloma. Cancer Lett. 2023 Aug 1;568:216284. doi: 10.1016/j.canlet.2023.216284. Epub 2023 Jun 24. PMID: 37356470; PMCID: PMC10408729.
SEQUENCE No. (e.g., 1, 2, 3, etc.); […] (e.g., Cells, Incubation, Reagent, etc.); VALUE and DESCRIPTION.
1; Cells; 5 uL; white, solid bottom 1536-well Greiner assay plate.
2; Compounds; 23 nL; Kalypsis pin tool (Wako USA) equipped with a 1536-well pin head to transfer to the assay plates.
3; Incubation; 48 hours; 37C incubation.
4; Reagent;5uL; CellTiter Glo (Promega).
5; Detector; 425V; Luminescence; Viewlux PerkinElmer.
NOTES (numbers refer to Sequence numbers above)
1. The cell-based screening methods employed in this study were like those previously published. Briefly, the corresponding myeloma cell lines were screened in 1,536-well plates with 500 cells, 5-uL per well for inhibition of cell viability (assessed by measuring ATP levels with CellTiterGlo).
2. NCATS MIPE 4.0 library of approved and investigational drugs were added using the Kalypsis pin tool. Wells treated with DMSO only for 100% viability and media only for 0% viability were used as controls.
3. The assay plates were covered and incubated for 48 hours in a 37C, 5% CO2 incubator with controlled humidity.
4. After 48 hours, CellTilter-GloTM luminescent substrate mix (Promega) reagent was added to the assay plate and plates we incubated for 5 min at room temperature.
5. Signal was measured as median relative luminescence units on a ViewLux (PerkinElmer) multiplate reader.
[1] Heske CM, Davis MI, Baumgart JT, Wilson K, Gormally MV, Chen L, Zhang X, Ceribelli M, Duveau DY, Guha R, Ferrer M, Arnaldez FI, Ji J, Tran HL, Zhang Y, Mendoza A, Helman LJ, Thomas CJ. Matrix Screen Identifies Synergistic Combination of PARP Inhibitors and Nicotinamide Phosphoribosyltransferase (NAMPT) Inhibitors in Ewing Sarcoma. Clin Cancer Res. 2017 Dec 1;23(23):7301-7311. doi: 10.1158/1078-0432.CCR-17-1121. Epub 2017 Sep 12. PMID: 28899971; PMCID: PMC6636827.
Potency is read from the fitted curve at half-maximal effect.

Row | SMILES | Potency | viability (% of control)
1 | CN(C1CCc2c(c3ccccc3n2CC(=O)O)C1)S(=O)(=O)c1ccc(F)cc1 (stereo not given) | 1.48 µM (active) | –
2 | CN1CCN(c2cc(C(=O)Nc3ccc4c(c3)-c3c(c(C(N)=O)nn3-c3ccc(F)cc3)CC4)c(Cl)cn2)CC1 | 3.32 µM (active) | –
3 | CC(C)(C)c1cc(C(C)(C)C)c(NC(=O)c2c[nH]c3ccccc3c2=O)cc1O | – | 156% (inactive)
4 | Cc1[nH]nc2ccc(-c3cncc(OC[C@@H](N)Cc4ccccc4)c3)cc12 | 0.935 µM (active) | –
5 | CC(C)c1ccc(Cn2ccc3c4c(N)nc(NC5CC5)nc4ccc32)cc1 | 10.5 µM (active) | –
6 | COc1cc2c(Oc3ccc(NC(=O)C4(C(=O)Nc5ccc(F)cc5)CC4)cc3F)ccnc2cc1OCCCN1CCOCC1 | 16.6 µM (active) | –
7 | COc1ccc(C(=O)CC2(O)C(=O)Nc3c(Cl)ccc(Cl)c32)cc1 (stereo not given) | 18.7 µM (active) | –
8 | O=c1[nH]nc(Sc2ncc([N+](=O)[O-])s2)n1-c1ccc2c(c1)OCCO2 | 2.35 µM (active) | –
9 | Cn1cc(-c2ccncc2)c(-c2ccc(OCc3ccc4ccccc4n3)cc2)n1 | 14.8 µM (active) | –
10 | COc1cc2ncn(-c3cc(OCc4ccccc4C(F)(F)F)c(C(N)=O)s3)c2cc1OC | 3.32 µM (active) | –
11 | CC1(C)O[C@@H]2C[C@@H]3[C@H]4C[C@@H](F)C5=CC(=O)C=C[C@]5(C)[C@@]4(F)[C@@H](O)C[C@]3(C)[C@]2(C(=O)CO)O1 | 0.0118 µM (active) | –
12 | COC(=O)C[C@](O)(CCCC(C)(C)O)C(=O)O[C@@H]1C(OC)=C[C@]23CCCN2CCc2cc4c(cc2[C@H]13)OCO4 | – | 137% (inactive)
13 | CCCCN1CCC(CNC(=O)c2c3n(c4ccccc24)CCCO3)CC1 | 3.72 µM (active) | –
14 | C=CC(=O)Nc1cc2c(Nc3ccc(F)c(Cl)c3)ncnc2cc1C#CC(C)(C)N1CCN(C)CC1 | 2.09 µM (active) | –
15 | CC1(C)CC(=O)c2c(C(F)(F)F)nn(-c3ccc(C(N)=O)c(NC4CCC(OC(=O)CN)CC4)c3)c2C1 (stereo not given) | 0.209 µM (active) | –
16 | CC1=C(CO)C(=O)O[C@@H]([C@@H](C)[C@H]2CC[C@H]3[C@@H]4C[C@H]5O[C@]56[C@@H](O)C=CC(=O)[C@]6(C)[C@@H]4CC[C@]23C)C1 | 0.148 µM (active) | –
17 | Nc1ncnc2c1c(-c1cccc(OCc3ccccc3)c1)cn2C1CC(CN2CCCC2)C1 (stereo not given) | 1.87 µM (active) | –
18 | CC=CC1=C(C(=O)O)N2C(=O)[C@H](NC(=O)[C@H](N)c3ccc(O)cc3)[C@@H]2SC1 | 14.8 µM (active) | –
19 | CCC[C@H](NC(=O)C(C#N)=Cc1cccc(Br)n1)c1ccccc1 | 7.43 µM (active) | –
20 | Clc1ccc2ncc(-c3cccc(NC4CNC4)n3)n2c1 | 5.26 µM (active) | –

Row | SMILES | Potency | viability (% of control)
21 | O=C(Nc1cc(C(F)(F)F)cc(C(F)(F)F)c1)c1cc(Cl)ccc1O | 0.59 µM (active) | –
22 | COc1ccc(OC)c(-c2nnc3ccc(-c4ccc(OC)c(O[C@@H]5CCOC5)c4)nn23)c1 | 7.43 µM (active) | –
23 | O=C(O)[C@H](Cc1c[nH]c2ccccc12)N1C(=O)c2ccccc2C1=O | 42.9 µM (active) | –
24 | C=C1C(=CC=C2CCCC3(C)[C@@H]([C@H](C)C=CC=CC(O)(CC)CC)CC[C@@H]23)C[C@@H](O)C[C@@H]1O (stereo not given in full) | 10.5 µM (active) | –
25 | Cn1c(=O)n(-c2ccc(C(C)(C)C#N)cc2)c2c3cc(-c4cnc5ccccc5c4)ccc3ncc21 | 0.296 µM (active) | –
26 | Cc1cc(Nc2nc(N[C@@H](C)c3ccc(F)cc3)c(C#N)cc2F)n[nH]1 | 20.9 µM (active) | –
27 | CC1COC2(CCN(c3nc(=O)c4cc(C(F)(F)F)cc([N+](=O)[O-])c4s3)CC2)O1 (stereo not given) | – | 116% (inactive)
28 | CN(C)Cc1c(C(=O)NCCOc2ccc(C(=O)NO)cc2)oc2ccccc12 | 0.469 µM (active) | –
29 | C[C@@H]1CN(CC(=O)Nc2ccc3c(c2)Cc2cccc(-c4cc(=O)cc(N5CCOCC5)o4)c2S3)C[C@H](C)O1 | 18.7 µM (active) | –
30 | CNC(=O)c1ccc(-c2cnc3ncc(Cc4ccc5ncccc5c4)n3n2)cc1F | – | 136% (inactive)
31 | COc1cc(OC2CCN(C)CC2)ccc1Nc1ncc2c(n1)n(C1CCCC1)c(=O)n2C | 11.8 µM (active) | –
32 | C[C@]1(CO)CN(c2cc(C(=O)Nc3ccc4c(c3)-c3c(c(C(N)=O)nn3-c3ccc(F)cc3)CC4)c(Cl)cn2)C[C@@]1(C)CO | 14.8 µM (active) | –
33 | CS(=O)(=O)c1ccc(-c2cnc(N)c(C(=O)Nc3ccccc3)n2)cc1 | 9.35 µM (active) | –
34 | C[C@@]12O[C@@H](C[C@]1(O)CO)n1c3ccccc3c3c4c(c5c6ccccc6n2c5c31)CNC4=O | 1.05 µM (active) | –
35 | Cn1cncc1[C@@](N)(c1ccc(Cl)cc1)c1ccc2c(c1)c(-c1cccc(Cl)c1)cc(=O)n2C | 6.62 µM (active) | –
36 | CN(C)c1nc(Cc2ccc(NC(=O)c3ccc4ccccc4c3)cc2)nc(Cl)c1CC(=O)O | 2.96 µM (active) | –
37 | O=C(NCCS(=O)(=O)c1ccc(C(F)(F)F)cn1)c1ccc(Cl)cc1 | – | 112% (inactive)
38 | Cn1c2cc(S(C)=O)sc2c2cnn(Cc3cccc(N)c3)c(=O)c21 (stereo not given) | – | 125% (inactive)
39 | CC(C)c1cnn2c(NCc3ccccc3)cc(N[C@@H](CO)[C@H](O)CO)nc12 | 0.235 µM (active) | –
40 | CCCn1c(=O)c2[nH]c(-c3cnn(Cc4cccc(C(F)(F)F)c4)c3)nc2n(CC)c1=O | 16.6 µM (active) | –
